ALOX12 inh – ALOX12 (human) lipoxygenase inhibition. P18054. Potency, µM (highest dose often 108 µM), without a hit: top-dose activity change, negative = inhibition, usual class: inhibitors. 580,000 compounds, 1.1% hits. AID 1671190. purified 12hLO, xylenol orange hydroperoxide absorbance; also: % is scaled to controls: 0 for no effect and ±100 for the full control effect
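Hydroperoxide product was detected by ferrous iron/xylenol orange as the 573 to 405 nm absorbance ratio. Arachidonic acid at 40 uM (final) was turned over for 30 min at room temperature by 150 nM human 12hLO, pH 7.0 Hepes buffer, after 15 min compound preincubation.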
Glioma ERSR ind – inducers of ER stress response in human glioma cells. U87-MG GRP78 promoter luciferase reporter, 16 h. Potency, µM, for the others: top-dose activation, usual class: activators. 420,000 compounds, 0.02% hits. AID 602332; also: series mostly up to about 76 µM; % of control where 0% means no effect; nearly all actives have a fitted effect of over 35% in size
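Stably transfected U87-MG human glioma cells carrying a GRP78-based luminescent sensor were seeded at 1000 cells/well, pin-dosed with compounds and incubated 16 h. Luciferase reagent was then added, and end-point luminescence was read after 10 min at room temperature.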
GLP1R ag – GLP-1 receptor (human) agonism; P43220; HEK293 GLP-1R CRE-luciferase, luminescence, 4-6 h; cells express a hypersensitive GLP-1R form; Potency, µM (series often up to 45.6 µM), for the others: at the highest dose activation, hits mostly activators; 380,000 compounds, 0.007% hits; also: % of control where 0% means no effect
PTHR1 agonist – activates the human parathyroid hormone receptor PTHR1. Q03431. Potency, µM (titrated, usually from 115 µM), for inactives: at the highest dose activation, actives largely listed as activators. HEK293 GP2 PTHR1 cells, GloSensor cAMP luminescence, 1 h. 410,000 compounds, 0.075% hits; also: nearly all actives have a fitted effect of over 55% in size
Target sequence (Q03431 whole entry, looked up): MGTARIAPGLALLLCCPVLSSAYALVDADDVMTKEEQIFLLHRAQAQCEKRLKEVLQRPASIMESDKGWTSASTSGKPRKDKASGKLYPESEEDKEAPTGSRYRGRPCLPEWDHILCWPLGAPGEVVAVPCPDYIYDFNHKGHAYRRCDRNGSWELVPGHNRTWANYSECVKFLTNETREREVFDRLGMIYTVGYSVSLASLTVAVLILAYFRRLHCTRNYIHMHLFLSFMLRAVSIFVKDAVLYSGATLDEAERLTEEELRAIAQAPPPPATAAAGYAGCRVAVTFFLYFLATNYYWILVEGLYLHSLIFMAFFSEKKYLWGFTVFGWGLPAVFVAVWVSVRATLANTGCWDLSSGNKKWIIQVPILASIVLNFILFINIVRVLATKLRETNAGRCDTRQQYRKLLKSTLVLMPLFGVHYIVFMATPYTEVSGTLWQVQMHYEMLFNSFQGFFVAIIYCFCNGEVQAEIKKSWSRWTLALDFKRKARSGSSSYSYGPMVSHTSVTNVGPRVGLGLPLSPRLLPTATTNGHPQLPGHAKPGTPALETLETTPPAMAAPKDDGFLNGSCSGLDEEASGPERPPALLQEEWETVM
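HEK-293-derived GP2 cells expressing PTHR1 and a GloSensor cAMP reporter, 3,000/well, plated overnight, given luciferin plus IBMX (each 0.5 mM as added) for 1 h at 37 °C, then compound for 1 h at 37 °C. Luminescence was read after 15 min at room temperature.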
GLP1R inv ag – GLP-1 receptor (human) inverse agonism; Potency, µM (series often up to 38.3 µM), without a hit: top-dose activity change, negative = inhibition, hits mostly inhibitors; 410,000 compounds, 1.6% hits; HEK293 GLP-1R CRE-luciferase, luminescence, 24 h; GLP-1R form is constitutively active; also: % is scaled to controls: 0 for no effect and ±100 for the full control effect; nearly all actives have a fitted effect of over 55% in size
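Inverse agonists were sought by their lowering of basal cAMP reporter luciferase output in HEK293 cells stably carrying constitutively active human GLP-1R, after 24 h compound treatment.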
GLS inhibitor – inhibitors of human glutaminase (GLS). O94925. Potency, µM (series often up to 45.5 µM), without a hit: at the highest dose activity change, negative = inhibition, most hits filed as inhibitors. GLS enzymatic activity, qHTS titration. 410,000 compounds, 0.21% hits; also: % is scaled to controls: 0 for no effect and ±100 for the full control effect
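hKGA in 45 mM KH2PO4 (pH 8.2), 0.02% Tween-20 with compound, then 1mM L-Glutamine (stock as added) plus glutamate oxidase/HRP/Amplex red coupling mix. Fluorescence read initially and after 30 min at RT; signal change reflects glutamate formation.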
Numbers without * were called inactive; i = inactive; ? = inconclusive; . = no result shown; ! = not confirmed by another sample; [ ] = dose if it differs, or a comment. A selection: hits, their analogues and other compounds. The true share with any hit is near 2.3%. Calls follow the shape of the dose curve; as a rule, active = well fitted curve in the direction sought with a large enough effect; inconclusive = small, poorly fitted or top-dose-only effect, or another doubt; inactive = no such curve, though single readings can be large; an effect the other way counts as inactive or inconclusive. Potency is read from the fitted curve at half-maximal effect.

SMILES | ALOX12 inh | Glioma ERSR ind | GLP1R ag | PTHR1 agonist | GLP1R inv ag | GLS inhibitor
O=C(Cn1nc2c(cc1=O)CCCC2)NC1CCCc2c1[nH]c1ccccc21 (configuration not stated) | 35.5µM* | . | . | . | . | .
COc1ccc(C2(O)CCN(CC(=O)Nc3nc(-c4ccccc4)cs3)CC2)cc1 | 2.3% | -7.9% | -1.0% | -26.5% | 7.08µM* | 6.2%
O=c1c2ccccc2ncn1-c1ccc([N+](=O)[O-])cc1[N+](=O)[O-] | -3.6% | -10.1% | -0.2% | -14.7% | 5.62µM* | 2.8%
CCSc1cc(N2CC(C)OC(C)C2)nc(-c2ccccc2Cl)n1 (configuration not stated) | -2.2% | -8.9% | 18.0% | -23.3%[57.5 µM] | 10µM* | -9.4%
C/C(=N\NC(=O)C(=O)Nc1ccc(C)c(Cl)c1)c1ccncc1 | 8.0% | -5.0% | 0.3% | -19.7% | 9.8% | -3.8%
CN1CCN(c2ccc(NC(=O)COc3ccc4ccccc4c3)cc2)CC1 | ? | -1.8% | 20.7% | i | 7.08µM* | 5.9%
CC1(C)CCCC2(C)C1CCC1(C)OC(=O)CC12 (configuration not stated) | -27.2% | . | . | . | . | .
Cc1cccc(OCCNC(=O)c2ccc(Oc3ccc(C(F)(F)F)cc3[N+](=O)[O-])cc2)c1 | -23.9% | -1.4% | -0.4% | -35.2% | ? | -5.3%
COc1ccc(CCNC(=O)C(C(C)C)N2Cc3ccccc3C2=O)c(OC)c1OC (configuration not stated) | 36.8% | . | . | . | . | .
COc1ccc2[nH]cc(C(C(=O)O)N3CCN(CC(=O)N(C)C)CC3)c2c1 (configuration not stated) | 15.3% | . | . | . | . | .
Cc1ccc(C)c(-c2cc(C(=O)Nc3cccnc3)c3ccccc3n2)c1 | -6.5% | -2.3% | 6.4% | -16.9% | ? | 5.2%
Cc1ccc(C(=O)Nc2cccc3[nH]c(C(F)(F)F)nc23)cc1 | 0.0% | -0.3% | -1.4% | -33.0% | 8.91µM* | -1.4%
COCCn1c(=O)[nH]c(=O)c2c3c(cnc21)C(=O)CC(c1ccc(F)cc1)C3 (configuration not stated) | 2.2% | . | . | . | . | .
COc1ccc2[nH]c3c(=O)n(CCCCC(=O)NCCN4CCCC4)c(=S)[nH]c3c2c1 | 14.1µM* | -4.5% | 7.2% | 21.5%[57.5 µM] | 5.3% | -3.7%
Cc1ccc(CCCCCCCCCCCC(=O)O)cc1 | 2.6% | . | . | . | . | .
COc1ccc([C@H]2C[C@@H](O)[C@H](n3cc(COC(=O)c4ccccc4)nn3)CN2CC2CCCCC2)cc1 | ? | 8.8% | -0.7% | i | 11.2µM* | 0.3%
O=C(Nc1cc(Cl)ccc1F)C1CC(=O)N(C2CCCC2)C1 (configuration not stated) | -7.1% | . | . | . | . | .
Cc1ccc(S(=O)(=O)N2[C@@H](c3ccc(C(C)(C)C)cc3)C(C(=O)O)=CC[C@H]2c2ccc(C(C)C)cc2)cc1 | 39.8µM* | ? | -3.4% | -95.5% | 3.16µM* | 23.5%
N#C/C(=C/c1cccn1-c1cccc(C(=O)O)c1)c1ccc(Cl)cc1 | 44.7µM* | -3.3% | 1.0% | -20.9% | -4.7% | 124.7%
C(=N\Nc1cccc2cccnc12)/c1c[nH]c2ccccc12 | 31.6µM* | . | . | . | . | .
N#C/C(=N\Nc1ccc([N+](=O)[O-])cc1)C(N)=S | 25.1µM* | -6.0% | -4.7% | -18.5% | ? | -15.0%
CCCCC(=O)N(C)c1c(CC)nc2c(OCc3ccc(C(F)(F)F)cc3)cccn12 | -1.6% | -2.4% | -3.8% | i | 11.2µM* | 0.3%
COC(=O)CCCNC(=O)C12CC3CC(CC(C3)C1)C2 | -21.3% | . | . | . | . | .
CCc1noc(-c2ccn3c(CNC(=O)c4ccccc4Cl)nnc3c2)n1 | 12.8% | . | . | . | . | .
Cc1c(CC(=O)NC2CCOCC2)c2c(n1CCc1ccccc1)CCCC2=O | 10.2% | . | . | . | . | .
SMILES | ALOX12 inh | Glioma ERSR ind | GLP1R ag | PTHR1 agonist | GLP1R inv ag | GLS inhibitor
COc1cccc(-n2cc(-c3ccc(F)cc3)[nH]c2=S)c1 | 22.4µM* | 9.3% | 17.8% | -11.2% | ? | 3.6%
CCSc1nc2ccccc2n1Cc1ccccc1F | 0.0% | -3.5% | 6.0% | i | ? | -2.0%
O=C(CSCc1ccc(Cl)cc1)NCc1ccc2c(c1)OCO2 | -17.3% | -5.1% | -7.2% | i | 8.91µM* | -11.4%
Cc1ccccc1-c1nc(C(=O)NCC2CCCO2)cc2c1[nH]c1ccccc12 (configuration not stated) | -7.8% | 0.4% | ? | -53.4% | 10µM* | 6.4%
CC1CCCC(NC(=S)NC(=O)c2ccco2)C1C (configuration not stated) | 31.6µM* | -4.1% | 26.7% | -10.7% | ? | -3.8%
Cn1c(N)c(C(=O)COC(=O)c2cc(-c3ccco3)nc3ccccc23)c(=O)n(C)c1=O | ? | -6.1% | -2.1% | -1.9% | -7.2% | 7.94µM*
Cc1ncsc1C(=O)NC(C)c1ccc(Cl)s1 (configuration not stated) | 0.2% | . | . | . | . | .
O=C(NCCc1ccccc1)C1CCCN(c2nc3ccccc3s2)C1 (configuration not stated) | -32.9% | -3.4% | 8.1% | i | 10µM* | -5.3%
COc1ccc(-c2nn(-c3ccccc3)cc2C(=O)N(C)CC(=O)Nc2cccc(F)c2)cc1 | -9.4% | -2.1% | -3.6% | 5.6% | ? | -2.3%
O=C(c1cc2cc(Cl)ccc2[nH]1)N1CCN(C(=O)c2ccco2)CC1 | 44.7µM* | 1.5% | -2.3% | -14.6% | ? | -6.8%
O=C(Nc1ccc(F)cc1)N(Cc1cccc(O)c1)C1CC1 | 11.0% | . | . | . | . | .
O=C(C1CCC1)N1CCN(c2ccc(C(F)(F)F)cc2[N+](=O)[O-])CC1 | 0.0% | -0.6% | -3.2% | -4.9% | -15.2% | 1.1%
Cc1[nH]n(-c2cccc3ccccc23)c(=O)c1/C=N/NC(=O)c1cccc([N+](=O)[O-])c1 | 44.7µM* | -2.3% | -5.5% | -24.7% | -14.5% | ?
Cc1ccc(/C=N/n2cc(-c3ccccc3)[nH]c2=S)s1 | -30.6% | 4.9% | 8.1% | -9.6% | -26.0% | ?
Cc1cc(C2=NNC(=Nc3ccccc3)SC2)c(C)n1C | 14.1µM* | 0.6% | -4.5% | -3.9% | 2.1% | 10.4%
CCCCCc1nc2sc3c(c2c(=O)n1NC(=O)c1ccc([N+](=O)[O-])cc1)CC(C)(C)OC3 | -16.1% | 11.3% | 0.8% | -27.4% | 10µM* | 8.4%
Cc1ccc(S(=O)(=O)N(C)c2cc(S(=O)(=O)N3CCC(C)CC3)c(C)cc2C)cc1 | 15.0% | 1.1% | -5.6% | -2.5% | 12.6µM* | -0.3%
Cc1nn(-c2ccccc2)c(N2CCCC2)c1/C=N/NC(=S)Nc1ccccc1C(F)(F)F | 35.5µM* | -4.3% | -2.5% | -0.5% | ? | 7.3%
O=C(c1cccc(F)c1)N1CCC2(CC1)CN(C(c1ccccc1)c1ccccc1)C2 | -25.8%[57.4 µM] | -2.5% | . | . | . | .
CC[C@](N)(CCC(=O)O)C(=O)O | 2.82µM*! | 1.8% | . | . | . | .
O=C(/C=C/c1ccc(-c2ccccc2[N+](=O)[O-])o1)c1ccccc1 | -9.0% | 10.6% | 25.1% | i | ? | 1.0%
CCCCNc1nc2c(c(=O)n(C)c(=O)n2C)n1Cc1ccccc1Cl | 27.8% | . | . | . | . | .
